Data reported in publication PMC4336329 (PLoS ONE, 2015).
Hit rate of the full screen: of about 310,000 compounds, about 14,000 (4.5%) showed an effect of 50% or more. The effect is printed as a negative number. Many of the other results were omitted from the sample, so strong results are more common in it than they were.

These molecules were tested against human ether-à-go-go-related gene (hERG) potassium channel (human, UniProt Q12809) (assay: primary screen, population patch clamp on CHO cells stably expressing hERG; higher = less effect of the substance).
Chain of human ether-à-go-go-related gene (hERG) potassium channel (Q12809 whole entry, looked up): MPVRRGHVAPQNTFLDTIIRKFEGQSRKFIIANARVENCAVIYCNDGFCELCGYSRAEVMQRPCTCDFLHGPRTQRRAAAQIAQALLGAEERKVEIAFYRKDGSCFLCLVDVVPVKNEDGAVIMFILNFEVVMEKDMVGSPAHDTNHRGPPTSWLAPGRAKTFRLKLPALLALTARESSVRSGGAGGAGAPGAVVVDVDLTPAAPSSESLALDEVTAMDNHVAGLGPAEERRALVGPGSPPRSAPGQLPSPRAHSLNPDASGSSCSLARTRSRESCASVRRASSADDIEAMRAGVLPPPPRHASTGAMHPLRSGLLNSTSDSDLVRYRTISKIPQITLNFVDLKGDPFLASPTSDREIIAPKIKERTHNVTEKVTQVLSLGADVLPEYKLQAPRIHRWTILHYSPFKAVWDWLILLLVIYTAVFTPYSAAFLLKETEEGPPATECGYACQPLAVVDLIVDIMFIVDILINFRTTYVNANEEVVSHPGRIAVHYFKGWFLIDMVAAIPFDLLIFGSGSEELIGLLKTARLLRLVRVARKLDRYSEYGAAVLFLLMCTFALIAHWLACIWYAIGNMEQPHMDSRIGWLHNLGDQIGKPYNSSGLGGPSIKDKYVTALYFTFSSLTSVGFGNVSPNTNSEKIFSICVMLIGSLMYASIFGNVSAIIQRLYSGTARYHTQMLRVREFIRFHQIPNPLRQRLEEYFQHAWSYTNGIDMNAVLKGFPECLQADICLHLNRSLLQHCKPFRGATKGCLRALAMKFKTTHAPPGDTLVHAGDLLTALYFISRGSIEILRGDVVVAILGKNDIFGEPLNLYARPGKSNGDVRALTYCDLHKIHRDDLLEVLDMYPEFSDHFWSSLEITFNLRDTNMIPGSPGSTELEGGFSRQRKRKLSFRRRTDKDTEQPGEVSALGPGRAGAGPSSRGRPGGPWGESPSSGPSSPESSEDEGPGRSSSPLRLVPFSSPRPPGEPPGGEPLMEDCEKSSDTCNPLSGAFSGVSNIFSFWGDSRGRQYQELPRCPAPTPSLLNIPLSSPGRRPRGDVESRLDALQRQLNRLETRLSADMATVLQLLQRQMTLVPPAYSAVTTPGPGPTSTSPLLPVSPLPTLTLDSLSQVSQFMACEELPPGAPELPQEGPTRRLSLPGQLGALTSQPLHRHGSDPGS
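Note: peak tail current of the secondary pulse compared with the same well before compound.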

Structure (SMILES)	hERG current change (%, negative = inhibition) at 10uM [%]
O=C(c1cccc(S(=O)(=O)N2CCN(c3ccc(F)cc3)CC2)c1)N1CCCCCCC1	-45.2
CC(C)C(=O)Nc1ccc(NC(=O)c2ccc([N+](=O)[O-])cc2Cl)cc1	5.02
N=C1/C(=C/c2coc3ccccc3c2=O)C(=O)N=C2SC(c3ccco3)=NN12	12.8
c1ccc2c(N3CCCCCC3)nc(-c3ccncc3)nc2c1	-34.5
O=C(CCN1CCN(Cc2ccccc2)CC1)Nc1cccc(Cl)c1	-70.6
O=C(COC(=O)C1C2CC3OC(=O)C1C3C2)Nc1ccc(F)cc1 (stereo not shown)	13.2
O=C1CCC(C(=O)N2CCCC(C(=O)c3ccc4ccccc4c3)C2)=NN1 (stereo not shown)	-8.31
Cc1ccc(C(=O)C[n+]2cc(-c3ccc(C)cc3)n3c2CCCCC3)cc1.[Br-]	-53.1
CCCNC(=O)C1(CC2CC(c3ccccc3)=NO2)CCN(C(=O)c2cc(OCC)c(OCC)c(OCC)c2)CC1 (stereo not shown)	-34.6
Cc1nn(C(C)C(=O)NC(C)CCc2ccccc2)c(=O)c2cc3occc3n12 (stereo not shown)	-13.7
CCOC(=O)N1CCC(N2C(=O)c3ccccc3C2Nc2ccc3c(c2)OCCO3)CC1 (stereo not shown)	-7.43
CC1CC(C)CN(CCCNC(=O)Cn2ncc3c([nH]c4ccccc43)c2=O)C1 (stereo not shown)	-18
CC(CNC(=O)c1ccccc1[N+](=O)[O-])NC(=O)c1ccccc1[N+](=O)[O-] (stereo not shown)	1.57
COC(=O)c1ccc(NC(=O)c2ccc3nsnc3c2)cc1	4.15
COc1ccc(N2C(=O)C3CCCN3C2c2ccccc2)cc1Cl (stereo not shown)	7.28
COc1ccc2c(c1)c(C(O)CN1CCN(Cc3ccc4c(c3)OCO4)CC1)c(C)n2C (stereo not shown)	-11
O=C(Cc1ccccc1)Nc1ccc(NC(=O)c2ccc(Br)cc2)cc1	15.4
CC(C)Cc1nc(SCC(=O)NCC2CCCO2)c2c(=O)n(C)c(=O)n(C)c2n1 (stereo not shown)	-0.141
C=C(C)[C@@H]1CC=C(CN2CCC(N3CCC(C(=O)N4CCCC4)CC3)CC2)CC1	-82.2
Cc1ccc(S(=O)(=O)N(C)C)cc1[N+](=O)[O-]	-4.14
Cc1cccc(OCC(O)Cn2c(N3CCCCC3)nc3c2c(=O)[nH]c(=O)n3C)c1 (stereo not shown)	13
CCS(=O)(=O)N1CCN(C2CCC(c3ccccc3)CC2)CC1.O=C(O)C(=O)O (stereo not shown)	-17.2
Cc1cc2cc(CCNC(=O)CC(C)(C)C)c(=O)[nH]c2cc1C	7.53
COc1cc(C(=O)NCCNc2nc3ccc(C)cc3cc2C#N)cc(OC)c1OC	-4.74
O=C(COc1c(Br)cc(Br)c2cccnc12)N1CCc2ccccc2C1	8.07
COc1ccccc1CN1CCN(C(CC(C)C)c2nnnn2Cc2cccs2)CC1.Cl (stereo not shown)	-57.9
O=C(CC1C(=O)NCCN1CC1CCCCC1)NCc1ccccc1Cl (stereo not shown)	-5.9
CC(=O)Nc1cccc(NC(=O)CSc2nc(=O)n(CCN3CCOCC3)c3c2CCCC3)c1	0.233

Structure (SMILES)	hERG current change (%, negative = inhibition) at 10uM [%]
Cn1c(N)c(C(=O)COC(=O)CCOc2ccc(C(C)(C)C)cc2)c(=O)n(C)c1=O	-60.6
Oc1ccccc1/C=N/c1c(-c2ccco2)nc2ccccn12	-4.17
CCN(CC(=O)Nc1ccccc1OC)CC(=O)Nc1ccccc1C(F)(F)F	-5.29
N#CC1=C(N)Oc2c(c(=O)oc3ccccc23)C1c1cccnc1 (stereo not shown)	5.62
Cc1ccc(S(=O)(=O)Nc2cc(C)c(O)c(Sc3n[nH]c(C)n3)c2)cc1	2.79
COc1cc(CN2CCCC(N3CCN(c4ccccc4C)CC3)C2)ccc1O (stereo not shown)	-27
COc1ccc(C2(c3ccc(OC)cc3)NC(=O)N(CC(=O)Nc3ccc(OC)c(OC)c3)C2=O)cc1	-2.49
O=C(Nc1cc(Cl)ccc1-n1cncn1)c1ccc([N+](=O)[O-])s1	-27.9
CSc1ccc(-c2sc(Nc3ccccc3)n[n+]2-c2ccccc2)cc1.[Cl-]	-46.2
CCN1CCN(CC(=O)c2ccc(C)cc2)CC1	8.76
Cc1ccc2nc3c(c(Nc4cccc(O)c4)c2c1)CCC3.Cl	-70
O=C(COC(=O)c1ccccc1NC(=O)c1ccco1)NC1CC1	-19
C=CCn1c(O)c(C(C)=NCCc2ccccc2)c(=O)[nH]c1=O	-14.7
C=CCn1cc(C(=O)OCC)c(=O)c2ccc(F)cc21	5.56
C=CCN1CCN(C(=O)c2cc3c(s2)CCC(CC)C3)CC1 (stereo not shown)	-57.3
CCCCN(C(=O)C1CCC1)c1c(N)n(CC(C)C)c(=O)[nH]c1=O	1.74
O=C(NCCc1ccccc1)c1ccc(CS(=O)Cc2ccc(Cl)cc2)o1 (stereo not shown)	-58.8
CCOC(=O)C1CCN(C(c2ccccn2)c2c(C)[nH]c3ccccc23)CC1 (stereo not shown)	-19.8
C/C(N)=C(/C#N)C(=O)CSc1nn(-c2ccc(Cl)cc2)c(=S)s1	12.9
COC(=O)c1cc(S(=O)(=O)NCC2CCN(Cc3cc(C)ccc3C)CC2)cn1C	-27.5
Cc1ccc(-c2c[n+]3c(n2-c2ccccc2)SCC3)cc1.[Br-]	-35.8
CCN(CC)CCCNC(=O)c1ccc(OCC(=O)Nc2ccccc2C(F)(F)F)c(OC)c1	-70.5
CC(C)CC(=O)Nc1ccccc1-c1nnn(CC(=O)N2CCOCC2)n1	-2.78
CN(C)CCCN(C(=O)c1ccc(Br)s1)c1nc2cc3c(cc2s1)OCO3.Cl	-52
CC(C)NC(=O)C1CCCN(c2nnc(-n3cccc3)s2)C1 (stereo not shown)	-16.4
COc1ccc(-c2cc(NCCc3ccncc3)n3ncnc3n2)cc1	-55.8
COCc1c(C#N)c(NCc2cc(OC)c(OC)c(OC)c2)nc(C)c1[N+](=O)[O-]	-12.2
